Shown are actives, neighbours in structure and some others; about 4% of the full set was active somewhere.
Rv3671c inh – inhibits the M. tuberculosis serine protease Rv3671c; P9WHR9; inhibition, % at 5.96 µM; AID 2606; 320,000 compounds, 0.048% hits; in the data active means inhibition above about 38%;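 further: extracellular domain of Rv3671c used as enzyme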
UGM FP inh – Mtb UDP-galactopyranose mutase inhibition; 320,000 compounds, 0.06% hits; purified UGM, fluorescence polarization probe displacement; P9WIQ1; AID 504406; inhibition, % at 10 µM; in the data active means inhibition above about 10%, passing the limit was not always enough
Mtb FBA inh – Mtb fructose-bisphosphate aldolase inhibition; inhibition, % at 1 µM; AID 588726; purified M. tuberculosis FBA, fluorescence read-out; 360,000 compounds, 2.3% hits; P9WQA3; in the data active means inhibition above about 27%
Target sequence (P9WQA3 whole entry, looked up): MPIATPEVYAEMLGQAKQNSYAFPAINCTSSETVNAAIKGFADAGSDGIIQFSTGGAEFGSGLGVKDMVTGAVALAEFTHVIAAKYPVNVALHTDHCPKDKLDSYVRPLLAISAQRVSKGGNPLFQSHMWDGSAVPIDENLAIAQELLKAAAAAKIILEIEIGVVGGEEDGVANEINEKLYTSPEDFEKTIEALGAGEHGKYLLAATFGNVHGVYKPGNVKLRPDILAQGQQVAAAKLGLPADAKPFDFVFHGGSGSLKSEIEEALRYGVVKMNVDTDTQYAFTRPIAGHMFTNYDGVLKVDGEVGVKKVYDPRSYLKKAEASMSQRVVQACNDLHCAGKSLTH
RecA splice inh – inhibitors of M. tuberculosis RecA intein splicing | AID 2221 | cell-free RecA intein splicing, fluorescence | 290,000 compounds, 0.75% hits | P9WHJ3 | inhibition, % (no concentration beside the values); in the data active means inhibition above about 30%
GDH-TPI inh – inhibits GDH-TPI coupling enzymes, artifact for Mtb FBA screen. GDH-TPI coupled enzyme counterscreen, NADH absorbance. inhibition, % at 4.8 µM. 360,000 compounds, 1.2% hits; in the data active means inhibition above about 30%
Mtb betalactam – beta-lactam sensitization of Mtb H37Rv. M. tuberculosis H37Rv growth with meropenem, percent inhibition. inhibition, % at 25 µM. 330,000 compounds, 0.27% hits. AID 434955; call rule not given here;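 further: growth measured after seven days incubation then overnight dye step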
Numbers stand for hits; – = inactive; · = no result given; + = active, no number.

SMILES	Rv3671c inh	UGM FP inh	Mtb FBA inh	RecA splice inh	GDH-TPI inh	Mtb betalactam
Cc1ccc(F)cc1CNC(=O)C1CCC(=O)N(CC2CCCCC2)C1 (stereo not given)	–	–	–	–	–	–
C/C(=N\NC(=O)COc1cccc(Br)c1)c1ccc2c(c1)OCCO2	–	–	–	·	–	–
Cc1ccc2[nH]c3c(c2c1)CN(C(=O)CN1CC(C)OC(C)C1)CC3 (stereo not given)	–	–	–	·	–	–
COc1ccc(NC(=O)CCc2nnc3ccc(NCc4ccco4)nn23)cc1	–	–	–	–	–	–
O=C(Cn1c(=O)cnc2ccccc21)N1CCN(S(=O)(=O)c2ccccc2Br)CC1	–	–	–	–	–	–
N#Cc1nc(-c2ccc(Cl)cc2)oc1N1CCCCC1	–	–	+	–	–	–
CC(=O)Nc1ccc(S(=O)(=O)N=S(C)C)cc1	–	–	–	–	–	–
O=C1CS/C(=C\[N+](=O)[O-])N1c1ccc(OC(F)(F)F)cc1	–	–	–	35.7	–	–
CC(C)=CC(O)C/C(C)=C/COc1ccc2ccc(=O)oc2c1 (stereo not given)	–	–	83	–	–	–
Cc1ccc(-n2ncc(Br)c(Br)c2=O)cc1	·	·	–	66.7	–	·
CC1CCN(c2ccc(NC(=O)Cn3c(=O)oc4ccccc43)cc2)CC1	–	–	–	–	–	–
COc1cccc2c3c(c(C)nc12)CCN3c1ccccc1	–	–	–	–	–	–
Cc1[nH]nc2c1C(C1CC=CCC1)C(C#N)=C(N)O2 (stereo not given)	–	–	–	·	–	–
CN(Cc1ccc(Cl)cc1)C(=O)CCl	–	–	–	63	–	–
CCOC(=O)C1CCN(CC(=O)Nc2ccc(S(=O)(=O)N3CCC(C)CC3)cc2)CC1	–	–	–	–	–	–
CCN(Cc1ccccc1)C(=O)c1oc2ccc(S(=O)(=O)N3CCOCC3)cc2c1C	–	–	–	–	–	–
O=C(Nc1ccncc1)C1CCC(CNS(=O)(=O)c2cccc3nsnc23)CC1 (stereo not given)	–	–	–	–	–	–
COc1cccc(-c2cc(C(F)(F)F)n3nc(N)nc3n2)c1	–	–	–	–	36	–
O=c1[nH]c(=S)n(Cc2ccco2)c(O)c1C=NCc1cccs1	–	–	–	–	34	–
COc1ccc(C2=NN(c3ccc(C=O)cc3)C(c3ccccc3)C2)cc1 (stereo not given)	–	–	·	–	·	–
CCOC(CNC(=O)c1cc2c(=O)n(CC)c3ccccc3c2s1)OCC	–	–	–	–	–	–
COc1ccc(C=CC(=O)c2ccc([N+](=O)[O-])cc2)cc1	·	·	–	·	–	·
CC1CCCCC1NC(=O)c1cc2c(=O)n3ccccc3nc2n1C (stereo not given)	–	–	180	–	–	–
O=C(COC(=O)CN1C(=O)COc2ccccc21)NCc1ccc(F)cc1	–	–	–	–	–	–
O=C(Nc1nc(-c2ccccn2)cs1)c1ccc(Cl)s1	–	–	–	–	36	–
SMILES	Rv3671c inh	UGM FP inh	Mtb FBA inh	RecA splice inh	GDH-TPI inh	Mtb betalactam
Cc1cccc(C2=NN(c3ccc(Br)cc3)[C@@H](C(=O)N3CCOC3=O)[C@@H]2c2ccc(Cl)cc2)c1	·	·	70	·	–	·
Cc1c(C=NNc2ccccc2)[nH]c(=O)[nH]c1=O	·	·	–	·	31.9	·
N=c1c(C(=O)NCCc2ccccc2)cc2c(=O)n3ccccc3nc2n1CC1CCCO1 (stereo not given)	–	–	+	–	–	–
COc1ccc(NC(=O)Cn2cc(C(=O)c3ccco3)c3ccccc32)cc1	–	–	–	·	30.9	–
COc1ccc(-c2csc(C(C)(O)c3ccccc3)n2)cn1 (stereo not given)	·	·	–	·	–	·
Cc1ccc(C(=O)N/N=C/c2c[nH]c3ccccc23)o1	–	–	–	–	31	–
O=c1[nH]c(=S)[nH]c2c1C(c1ccc(Br)cc1)c1c([nH]c(=S)[nH]c1=O)O2	–	–	–	–	–	–
COC(=O)C(C(=O)OC)=C(/C=C/N(C)C)N(C)C	–	–	–	–	37.6	–
CS(=O)(=O)Nc1ccc(C(=O)CC(=O)Nc2ccc([N+](=O)[O-])cc2)cc1	–	–	–	–	77.1	–
COc1ccc(CCNC(=O)c2cc3c(=O)n4ccccc4nc3n(CC3CCCO3)c2=N)cc1OC (stereo not given)	–	–	–	·	–	–
Cn1c(/C(C#N)=C(\O)c2cc(Cl)sc2Cl)nc2ccccc21	–	–	–	–	–	–
CCNc1nc(C)cc(COC)c1C#N	–	–	126.8	–	–	–
COc1ccc(-c2nc3ccccc3o2)cc1OC	–	–	–	·	–	–
S=c1ncc2[nH]c(=S)[nH]c2[nH]1	·	·	–	·	36	·
COc1ccccc1C(=O)N/C(=C\c1cn(C)c2ccccc12)C(=O)NCCCN1CCOCC1	–	–	–	–	36	–
CSCCC(NC(=O)c1ccc(Cl)cc1)C(=O)O (stereo not given)	–	–	–	–	–	–
Cc1ccc(S(=O)(=O)/N=C2/NC(=O)/C(=C\c3ccccc3)S2)cc1	–	–	–	·	39	–
COc1ccc(/C=C2\SC(=O)N(CC(=O)NNC(=O)c3ccccc3O)C2=O)cc1	–	–	–	–	33	–
CCN1CCN(C(=O)c2cc(-c3ccco3)nc3ccccc23)CC1	–	–	130	·	–	–
CCCn1c(SCC(=O)Nc2ccccc2CC)nnc1C(C)C	–	–	–	–	–	–
CCCCNc1ccc(C(=O)OCCOCCOCCOCCOCCOCCOCCOCCOCCOC)cc1	–	–	–	·	–	–
N#CCCN(Cc1ccccc1)C(C(=O)NC1CCCCC1)c1ccnc2ccccc12 (stereo not given)	·	·	–	·	·	·
Cc1cc(NCCN(C)C)n2nc(-c3cccs3)cc2n1	–	–	–	–	–	–
CC(C)(C)OC(=O)N[C@@H](Cc1ccccc1)c1nnc(S(=O)(=O)Cc2ccccc2)o1	–	–	·	·	·	–
O=C(O)c1ccc(/C=N/Nc2ccc(C(F)(F)F)cn2)cc1	·	·	–	–	38.1	·
SMILES	Rv3671c inh	UGM FP inh	Mtb FBA inh	RecA splice inh	GDH-TPI inh	Mtb betalactam
CCN(CC)S(=O)(=O)c1ccc(N/N=C/c2cccnc2)nc1	–	–	–	–	72.8	–
COc1ccc(-c2nc(C#N)c(N3CCCCCC3)o2)cc1	–	–	194	–	–	–
CC(=O)Nc1cccc(-c2csc(N)n2)c1	–	–	–	–	–	–
CN(Cc1ccc(OC(F)F)cc1)C(=O)c1cccc(S(=O)(=O)N2CCN(Cc3ccccc3)CC2)c1	·	·	–	·	–	·
CC(C)Oc1cccc(C(=O)NC(=S)Nc2ccc(N3CCN(C)CC3)cc2)c1	–	–	84.6	–	–	–
Clc1ccccc1-c1ccc(/C=N/n2cnnc2)o1	–	–	–	–	55	–
CC(O)c1ccc(Oc2cnccn2)cc1 (stereo not given)	–	–	190	–	–	–
CCOC(=O)c1sc2ncnc(N3CCN(C)CC3)c2c1C	–	–	–	–	32.8	–
COc1ccc(-c2nc(C#N)c(NC(C)C)o2)cc1	–	–	190	–	–	–

Assay outcomes (PubChem BioAssay)
